Data from ChEMBL document CHEMBL1961873, “Compounds: GSK PKIS; Assays: Nanosyn kinase panel” (2012).

Tests used:
[1] = biological target: Protein kinase C gamma type (Homo sapiens) (UniProt P05129); conditions: at 1 µM;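 note: each value is an averaged percent inhibition of the enzyme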
[2] = biological target: T1, Protein kinase C iota type (Homo sapiens) (UniProt P41743); conditions: at 0.1 µM
T1 sequence (whole entry): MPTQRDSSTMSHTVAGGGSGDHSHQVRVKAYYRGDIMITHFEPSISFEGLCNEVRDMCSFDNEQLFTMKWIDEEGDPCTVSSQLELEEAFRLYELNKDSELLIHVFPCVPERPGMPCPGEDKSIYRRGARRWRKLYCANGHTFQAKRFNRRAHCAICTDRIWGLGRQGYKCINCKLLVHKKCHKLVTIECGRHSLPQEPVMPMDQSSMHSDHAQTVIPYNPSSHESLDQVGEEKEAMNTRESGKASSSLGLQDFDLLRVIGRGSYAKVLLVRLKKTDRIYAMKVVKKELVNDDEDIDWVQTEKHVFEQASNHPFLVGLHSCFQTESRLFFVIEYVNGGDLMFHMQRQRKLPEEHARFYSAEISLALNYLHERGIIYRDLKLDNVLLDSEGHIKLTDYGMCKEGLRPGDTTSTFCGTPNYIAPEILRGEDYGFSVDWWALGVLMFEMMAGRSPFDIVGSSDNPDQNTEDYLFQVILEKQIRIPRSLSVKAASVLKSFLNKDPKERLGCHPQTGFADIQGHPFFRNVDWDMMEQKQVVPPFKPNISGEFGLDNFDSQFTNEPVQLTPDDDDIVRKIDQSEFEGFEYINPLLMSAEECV

[3] = biological target: T1, Protein kinase C iota type (Homo sapiens); conditions: at 1 µM
[4] = biological target: Protein kinase C theta type (Homo sapiens) (UniProt Q04759); conditions: at 0.1 µM
[5] = biological target: Protein kinase C theta type (Homo sapiens) (UniProt Q04759); conditions: at 1 µM
[6] = biological target: Protein kinase C beta type (Homo sapiens) (UniProt P05771); conditions: at 0.1 µM
[7] = biological target: Protein kinase C beta type (Homo sapiens) (UniProt P05771); conditions: at 1 µM
[8] = biological target: T2, Serine/threonine-protein kinase D1 (Homo sapiens) (UniProt Q15139); conditions: at 0.1 µM
T2 sequence (whole entry): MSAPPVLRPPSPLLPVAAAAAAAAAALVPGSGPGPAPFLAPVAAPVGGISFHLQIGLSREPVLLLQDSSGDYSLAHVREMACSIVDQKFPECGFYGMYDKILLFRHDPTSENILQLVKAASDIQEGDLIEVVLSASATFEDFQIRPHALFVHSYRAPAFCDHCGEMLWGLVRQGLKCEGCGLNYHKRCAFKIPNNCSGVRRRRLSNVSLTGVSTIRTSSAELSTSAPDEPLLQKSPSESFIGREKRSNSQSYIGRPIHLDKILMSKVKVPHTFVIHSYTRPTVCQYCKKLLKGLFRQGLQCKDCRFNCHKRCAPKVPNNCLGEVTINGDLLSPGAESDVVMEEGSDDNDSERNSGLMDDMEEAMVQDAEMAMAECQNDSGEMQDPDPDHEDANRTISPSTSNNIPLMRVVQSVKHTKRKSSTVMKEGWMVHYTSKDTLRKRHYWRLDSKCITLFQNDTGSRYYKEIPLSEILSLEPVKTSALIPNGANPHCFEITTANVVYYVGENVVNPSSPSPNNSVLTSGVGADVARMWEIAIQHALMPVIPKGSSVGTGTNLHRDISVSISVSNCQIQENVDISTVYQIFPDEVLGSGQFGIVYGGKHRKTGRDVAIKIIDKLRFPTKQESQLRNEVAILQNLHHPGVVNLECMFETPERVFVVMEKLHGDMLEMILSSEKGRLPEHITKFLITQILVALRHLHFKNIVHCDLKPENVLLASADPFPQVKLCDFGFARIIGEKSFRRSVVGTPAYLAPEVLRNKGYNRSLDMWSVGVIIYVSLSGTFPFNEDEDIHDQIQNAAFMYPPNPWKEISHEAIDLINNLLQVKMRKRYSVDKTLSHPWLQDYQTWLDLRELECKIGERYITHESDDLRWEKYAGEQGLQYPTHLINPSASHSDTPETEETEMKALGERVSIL

[9] = biological target: T2, Serine/threonine-protein kinase D1 (Homo sapiens); conditions: at 1 µM
[10] = biological target: T3, Serine/threonine-protein kinase D2 (Homo sapiens) (UniProt Q9BZL6); conditions: at 0.1 µM;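 note: reported percent inhibition values are means, part of the GSK PKIS kinase panel screen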
T3 sequence (whole entry): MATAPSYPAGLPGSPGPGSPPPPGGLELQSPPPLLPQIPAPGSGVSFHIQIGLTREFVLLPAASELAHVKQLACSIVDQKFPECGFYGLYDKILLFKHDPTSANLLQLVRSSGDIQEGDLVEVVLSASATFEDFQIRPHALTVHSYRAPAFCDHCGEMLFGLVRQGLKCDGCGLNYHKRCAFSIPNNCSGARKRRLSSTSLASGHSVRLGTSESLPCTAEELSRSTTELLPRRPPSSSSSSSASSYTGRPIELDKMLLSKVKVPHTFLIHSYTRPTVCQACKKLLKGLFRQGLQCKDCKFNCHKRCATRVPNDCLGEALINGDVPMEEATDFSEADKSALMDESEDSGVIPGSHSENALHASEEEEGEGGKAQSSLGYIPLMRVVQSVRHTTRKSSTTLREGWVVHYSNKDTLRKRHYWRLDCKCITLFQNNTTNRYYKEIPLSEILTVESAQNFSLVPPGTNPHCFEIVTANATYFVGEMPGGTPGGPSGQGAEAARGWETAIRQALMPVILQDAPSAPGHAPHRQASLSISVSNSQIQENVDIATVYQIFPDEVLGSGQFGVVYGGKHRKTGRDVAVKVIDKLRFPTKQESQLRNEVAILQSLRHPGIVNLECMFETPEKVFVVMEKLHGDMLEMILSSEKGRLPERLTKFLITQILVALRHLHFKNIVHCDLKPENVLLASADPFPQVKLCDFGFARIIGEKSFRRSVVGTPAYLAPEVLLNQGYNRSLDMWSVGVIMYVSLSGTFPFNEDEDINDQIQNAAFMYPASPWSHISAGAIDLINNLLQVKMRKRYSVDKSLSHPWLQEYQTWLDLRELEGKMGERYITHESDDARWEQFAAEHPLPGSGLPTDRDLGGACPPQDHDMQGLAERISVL

Protein kinase C theta type (Homo sapiens), sequence (Q04759 whole entry, looked up): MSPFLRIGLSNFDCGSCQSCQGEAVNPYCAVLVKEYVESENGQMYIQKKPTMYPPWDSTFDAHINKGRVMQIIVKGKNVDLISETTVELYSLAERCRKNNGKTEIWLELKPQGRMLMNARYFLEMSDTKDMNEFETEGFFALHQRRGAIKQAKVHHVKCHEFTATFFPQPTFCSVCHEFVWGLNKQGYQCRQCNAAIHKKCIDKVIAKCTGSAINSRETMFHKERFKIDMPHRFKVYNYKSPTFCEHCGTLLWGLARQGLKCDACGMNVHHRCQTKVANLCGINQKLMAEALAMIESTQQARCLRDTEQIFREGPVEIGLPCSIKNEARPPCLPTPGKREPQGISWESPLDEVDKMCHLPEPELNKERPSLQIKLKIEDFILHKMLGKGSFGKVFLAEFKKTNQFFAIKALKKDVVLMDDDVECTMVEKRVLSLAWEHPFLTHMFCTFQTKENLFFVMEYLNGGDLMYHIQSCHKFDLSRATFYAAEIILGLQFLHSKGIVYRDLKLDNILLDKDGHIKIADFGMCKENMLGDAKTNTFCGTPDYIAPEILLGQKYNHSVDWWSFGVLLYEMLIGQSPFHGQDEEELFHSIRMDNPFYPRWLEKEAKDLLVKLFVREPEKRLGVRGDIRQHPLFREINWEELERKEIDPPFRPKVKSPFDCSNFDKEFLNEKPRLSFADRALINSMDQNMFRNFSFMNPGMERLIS
Protein kinase C beta type (Homo sapiens), sequence (P05771 2-671 limits assumed): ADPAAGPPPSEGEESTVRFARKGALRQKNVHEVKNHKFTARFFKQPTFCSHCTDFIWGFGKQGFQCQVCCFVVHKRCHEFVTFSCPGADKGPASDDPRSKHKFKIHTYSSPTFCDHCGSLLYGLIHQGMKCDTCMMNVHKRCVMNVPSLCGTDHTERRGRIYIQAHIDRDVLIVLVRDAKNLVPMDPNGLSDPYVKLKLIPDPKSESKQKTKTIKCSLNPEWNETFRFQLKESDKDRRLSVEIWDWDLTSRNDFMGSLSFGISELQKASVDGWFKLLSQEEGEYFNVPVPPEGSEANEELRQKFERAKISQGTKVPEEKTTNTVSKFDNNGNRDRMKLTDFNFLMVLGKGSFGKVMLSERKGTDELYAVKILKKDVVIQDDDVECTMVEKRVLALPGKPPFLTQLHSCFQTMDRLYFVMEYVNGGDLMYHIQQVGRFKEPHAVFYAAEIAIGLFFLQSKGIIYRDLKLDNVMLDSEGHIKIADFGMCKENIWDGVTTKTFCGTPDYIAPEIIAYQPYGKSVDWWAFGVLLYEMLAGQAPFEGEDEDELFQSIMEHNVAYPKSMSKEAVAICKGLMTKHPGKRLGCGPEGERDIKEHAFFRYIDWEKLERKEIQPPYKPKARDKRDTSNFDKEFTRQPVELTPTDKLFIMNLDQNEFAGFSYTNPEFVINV

Row | SMILES | inhibition [1] [%] | inhibition [2] [%] | inhibition [3] [%] | inhibition [4] [%] | inhibition [5] [%] | inhibition [6] [%] | inhibition [7] [%] | inhibition [8] [%] | inhibition [9] [%] | inhibition [10] [%]
1 | NS(=O)(=O)c1ccc(NC=C2C(=O)Nc3ccc4ncsc4c32)cc1 | 9.7 | 2.56 | 5.28 | 3.44 | 11.8 | 2.28 | 6.13 | 28.5 | 78.4 | 21.3
2 | Cc1ccc(Nc2ccnc(Nc3cccc(C(N)=O)c3)n2)cc1O | 16.4 | 1.56 | -0.31 | 0.93 | 2.94 | 1.81 | 8.28 | -0.94 | 12.1 | -0.15
3 | COc1cccc(-n2ncc3c(N/N=C/c4ccc(S(C)(=O)=O)cc4)ncnc32)c1 | 3.18 | 2.06 | 0.98 | -0.11 | 1.19 | 2.19 | 13.3 | -2.12 | -1.45 | -2.64
4 | COC(=O)c1ccc2c(c1)C(=Cc1cc(Br)c(O)c(Br)c1)C(=O)N2 | 0.79 | 1.17 | 0.96 | 1.25 | 1.86 | 1.12 | 1.9 | 5.07 | 7.26 | 4.47
5 | FC(F)(F)c1ccc(-c2nn3ncccc3c2-c2ccnc(Nc3ccc4c(c3)OCCO4)n2)cc1 | 5.47 | 6.58 | 3.53 | 2.52 | 5.32 | 5.29 | 6.33 | 2.27 | -1.71 | 0.7
6 | COc1cc2ncn(-c3cc(OCc4ccccc4S(C)(=O)=O)c(C#N)s3)c2cc1OC | 6.46 | 2.06 | 3.79 | 2.44 | 3.61 | 1.55 | 4.05 | 2.92 | 5.45 | 3.97
7 | CN(C)C(=O)O[C@H]1CN[C@H](C#Cc2cc3ncnc(Nc4ccc(OCc5cccc(F)c5)c(Cl)c4)c3s2)C1 | 0.1 | 0.58 | 1.07 | 1.43 | 0.06 | 1.29 | 1.12 | 2.38 | 2.68 | 2.3
8 | NC(=O)c1sc(-n2cnc3ccccc32)cc1OCc1ccccc1Br | 3.85 | 1.56 | -0.46 | 1.86 | 2.63 | 1.02 | 2.96 | 5.36 | 9.59 | 7.73
9 | CC(C)c1ccc2c(c1)NC(=O)/C2=N/Nc1ccc(S(N)(=O)=O)cc1 | -0.76 | -1.39 | -2.44 | -0.41 | -0.44 | -0.24 | 0.73 | 0.07 | 0.8 | -0.15
10 | COc1ccc2ncnc(Nc3ccc(OCc4ccccc4)cc3)c2c1 | 5.03 | 0.61 | -0.95 | 1.21 | 1.19 | 0.9 | 1.9 | 3.89 | 3.35 | 0.24
11 | Nc1nccc(-c2c(-c3ccc(F)cc3)ncn2CCCN2CCOCC2)n1 | 6.84 | 3.1 | 3.21 | 2.24 | 3.31 | 3.01 | 7.42 | 4.07 | 5.03 | 5.14
12 | Cc1cc(O)cc(C)c1/C=C/c1cncc(C(=O)N(C)C)c1 | 4.07 | 0.51 | 1.32 | 0.96 | 0.78 | 0.19 | 3 | 1.61 | 2.79 | -2.38
13 | Cc1ccc2c(-c3ccnc(Nc4ccc5c(c4)OCCO5)n3)c(-c3ccc(C(F)(F)F)cc3)nn2n1 | 3.76 | 0.29 | 1.15 | 1.61 | 2.73 | 0.24 | 2.06 | 1.11 | 3.32 | 2.13
14 | OCc1ccc(-c2nc(-c3ccccn3)c(-c3ccc4c(c3)OCO4)[nH]2)cc1 | 1.5 | 2.1 | 3.65 | 2.3 | 0.86 | 0.63 | 0.97 | 4.39 | 8.27 | 4.75
15 | CN(C)C(=O)O[C@@H]1CN[C@@H](C#Cc2cc3ncnc(Nc4ccc(OCc5cccc(F)c5)c(Cl)c4)c3s2)C1 | -0.54 | -1.15 | 0 | -0.8 | -1.63 | 0.88 | 0.87 | 0.32 | 3.71 | 0.79
16 | Cc1cc(Cl)cc2c1NC(=O)C2=NNc1ccc(S(N)(=O)=O)cc1 | 1.99 | 0.57 | 0.13 | 1.67 | 3.19 | 0.04 | 1.07 | 2.49 | 2.15 | 2.28
17 | CS(=O)(=O)CCNCc1nc(-c2ccc3ncnc(Nc4ccc(OCc5cccc(C(F)(F)F)c5)cc4)c3c2)cs1 | 1.21 | -0.91 | -0.71 | 0.61 | 0.48 | 0.86 | 1.98 | 1.69 | 0.7 | 1.93
